# Data reported in the supplement of paper PMC9135407.
# “And” between values parts separate entries of the source, which are not always exact repeats. Equal entries are not always repeated. Structures can show the parent of a compound that is named as a salt. Out of some 5,800 compounds screened, about 620 (11%) showed activity. The entries come from a sample that favours actives as a whole. Unmarked numbers belong to inactive results.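 How the source made its calls: active = score above a cut-off or among the top three wells of a plate; in these data no inactive exceeds 0.85.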
# Tested on: primary human hepatic stellate cells (donor 1)
# Assay: scaled lipid accumulation score (0 = DMSO-like, 1 = nortriptyline-like); higher = stronger HSC inactivation (lipid re-accumulation), active = hit call of the paper
# Details: 48 h
# Experimental: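 Primary lipid accumulation screen in primary human hepatic stellate cell myofibroblasts (donor 1, passage 8) in 384-well plates. 100 nL of library compound was pin-transferred into 30 µL medium in duplicate, and cells were treated for 48 h. The 'Scaled' score combines distance from plate baseline, toxicity and reproducibility penalties, and is normalised to nortriptyline (positive) and DMSO (negative) controls on each plate. A hit is defined as scaled >0.85 or among the top 3 wells per plate.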
# [1] = library stock concentration: 3.33 mM
# [2] = library stock concentration: 10 mM
# [3] = library stock concentration: 80 uM
# [4] = library stock concentration: 400 uM
# [5] = library stock concentration: 2 mM
# [6] = library stock concentration: 1 mM
compound,measurement,setting,value
CNCCc1ccccn1 [Betahistine 2HCl],scaled lipid accumulation score,[1],≤ 0
same,scaled lipid accumulation score,[2],≤ -0.001
CC(NCCC(c1ccccc1)c1ccccc1)c1ccccc1 (stereo not drawn) [Fendiline hydrochloride],scaled lipid accumulation score,,0.144
same,scaled lipid accumulation score,[2],0.431
CNCCc1ccccn1 [Betahistine hydrochloride],scaled lipid accumulation score,library stock concentration: 9.6 mM,≤ 0
CNCCc1c[nH]c(CCC(c2ccccc2)c2ccccc2)n1.O=C(O)C(=O)O.O=C(O)C(=O)O [N-Methylhistaprodifen dioxalate salt],scaled lipid accumulation score,[2],1.02 (active)
CNCCc1ccccn1 [Betahistine mesylate],scaled lipid accumulation score,,0.122
CCCc1nc(C)c2c(=O)nc(-c3cc(S(=O)(=O)N4CCN(CC)CC4)ccc3OCC)[nH]n12 [Vardenafil HCl Trihydrate],scaled lipid accumulation score,[1],≤ 0
same,scaled lipid accumulation score,[2],0.473
CCCc1nc(C)c2c(=O)nc(-c3cc(S(=O)(=O)N4CCN(CC)CC4)ccc3OCC)[nH]n12,scaled lipid accumulation score,[2],≤ 0
COc1cc2ncnc(-n3nc(-c4ccccn4)nc3N)c2cc1OC,scaled lipid accumulation score,[3],≤ 0
same,scaled lipid accumulation score,[4],0.052
same,scaled lipid accumulation score,[5],0.101
same,scaled lipid accumulation score,[2],0.046
N[C@H]1C(O)O[C@H](CO)[C@@H](O)[C@@H]1O (stereo partly drawn) [Glucosamine hydrochloride],scaled lipid accumulation score,library stock concentration: 9.3 mM,≤ -0.001
same,scaled lipid accumulation score,[2],0.034
"CCCCCC=CCC=CCC=CCC=CCCCCCC(=O)O [Adrenic acid (22:4, n-6)]",scaled lipid accumulation score,[6],≤ -0.01
"CCN(CC)CCOc1ccc(/C(=C(/Cl)c2ccccc2)c2ccccc2)cc1.O=C(O)CC(O)(CC(=O)O)C(=O)O [Clomiphene citrate (Z,E)]",scaled lipid accumulation score,,0.946 (active)
CCN(CC)CCOc1ccc(C(=C(Cl)c2ccccc2)c2ccccc2)cc1.O=C(O)CC(O)(CC(=O)O)C(=O)O [Clomid],scaled lipid accumulation score,[2],0.963 (active)
CCN(CC)CCOCCOC(=O)C(CC)(CC)c1ccccc1.O=C(O)CC(O)(CC(=O)O)C(=O)O,scaled lipid accumulation score,[2],0.866 (active)
CCN(CC)CCOCCOC(=O)C1(c2ccccc2)CCCC1 [Carbetapentane citrate],scaled lipid accumulation score,,0.595
same,scaled lipid accumulation score,[2],0.72 and 0.014 and 0.411
CCN(CC)CCOC(=O)c1ccc(N)cc1 [Procaine HCl],scaled lipid accumulation score,[1],≤ 0
same,scaled lipid accumulation score,[2],≤ -0.001
CCN(CC)CCOCCOC(=O)C1(c2ccccc2)CCCC1 [Pentoxyverine Citrate],scaled lipid accumulation score,[1],≤ 0
same,scaled lipid accumulation score,[2],0.424
CCN(CC)CCOc1ccc(C(=C(Cl)c2ccccc2)c2ccccc2)cc1 [Clomiphene citrate],scaled lipid accumulation score,library stock concentration: 4.9 mM,0.705
same,scaled lipid accumulation score,[2],≤ 0
CCCC(C(=O)OCCN(CC)CC)(c1ccccc1)c1ccccc1 [SKF-525A hydrochloride],scaled lipid accumulation score,[2],0.355
CCN(CC)CCOc1ccc(C(=C(Cl)c2ccccc2)c2ccccc2)cc1 [Clomifene citrate],scaled lipid accumulation score,[1],0.72
CCN(CC)CCOc1ccc(C(=C(Cl)c2ccccc2)c2ccccc2)cc1.O=C(O)CC(O)(CC(=O)O)C(=O)O [Clomifene citrate],scaled lipid accumulation score,[2],1.12 (active)
CCCC(C(=O)OCCN(CC)CC)(c1ccccc1)c1ccccc1 [Proadifen hydrochloride],scaled lipid accumulation score,,0.228
same,scaled lipid accumulation score,library stock concentration: 5.1 mM,0.536
same,scaled lipid accumulation score,[2],0.511
COc1ccc(C(Cl)=C(c2ccc(OC)cc2)c2ccc(OC)cc2)cc1 [Chlorotrianisene],scaled lipid accumulation score,,≤ 0
same,scaled lipid accumulation score,library stock concentration: 5.3 mM,0.022
same,scaled lipid accumulation score,[2],≤ 0
CCN(CC)CCOC(=O)c1ccc(N)cc1 [Procaine hydrochloride],scaled lipid accumulation score,,0.256
same,scaled lipid accumulation score,library stock concentration: 7.3 mM,≤ 0
same,scaled lipid accumulation score,[2],≤ 0
CC(C)[C@H]1c2ccc(F)cc2CC[C@@]1(CCN(C)CCCc1nc2ccccc2[nH]1)OC(=O)C1CC1 [NNC 55-0396 dihydrochloride],scaled lipid accumulation score,[2],0.432
CC(C)[C@H]1c2ccc(F)cc2CC[C@@]1(CCN(C)CCCc1nc2ccccc2[nH]1)OC(=O)C1CC1,scaled lipid accumulation score,[2],≤ -0.055
COc1ccc(-c2nc3cc(F)ccc3s2)cc1OC,scaled lipid accumulation score,[6],≤ 0
C=C1C[C@]23C[C@@]1(O)CC[C@H]2[C@@]12C=C[C@H](O)[C@@](C)(C(=O)O1)[C@H]2[C@@H]3C(=O)O [Gibberellic acid],scaled lipid accumulation score,,≤ 0
Cc1cc(I)ccc1Nc1c(C(=O)NOCC2CC2)cc(F)c(F)c1F,scaled lipid accumulation score,[2],≤ -0.001
CCc1cc2c(c(CC)n1)CCC(=O)N2Cc1ccc(-c2ccccc2-c2nn[nH]n2)cc1 [ZD 7155 hydrochloride],scaled lipid accumulation score,[2],0.009
CCCCCCCCCCCCCCC[C@@H](O)[C@H](CO)NC(=O)CCCCCCC [C8 Dihydroceramide],scaled lipid accumulation score,[6],≤ -0.021
CN(CCCOc1ccc(Cc2ccccc2)cc1)CCC(=O)O,scaled lipid accumulation score,[2],≤ 0
CCN(CC)CCOc1ccc(Cc2ccccc2)cc1.O=C(O)/C=C/C(=O)O [DPPE fumarate],scaled lipid accumulation score,[2],0.879 (active)
CCN(CC)CCOC(=O)C(c1ccccc1)c1ccccc1 [Adiphenine HCl],scaled lipid accumulation score,[1],≤ 0
same,scaled lipid accumulation score,[2],≤ 0
CCN(CC)CCOC(=O)C(c1ccccc1)c1ccccc1 [Adiphenine hydrochloride],scaled lipid accumulation score,,≤ 0
same,scaled lipid accumulation score,library stock concentration: 5.7 mM,0.005
same,scaled lipid accumulation score,[2],0.111
COc1ccc2c(c1)c(CC(=O)Nc1cccnc1)c(C)n2C(=O)c1ccc(Cl)cc1 [N-(3-pyridyl)-Indomethacin amide],scaled lipid accumulation score,[6],0.198
CCCc1ccc(C(=O)Oc2ccc(C#N)cc2)cc1,scaled lipid accumulation score,[2],0.011
CN(C)C(=O)CCSC(SCCC(=O)O)c1cccc(/C=C/c2ccc3ccc(Cl)cc3n2)c1 (stereo not drawn) [MK 571 (sodium salt)],scaled lipid accumulation score,[6],≤ 0
CCOc1cc2ncc(C#N)c(Nc3ccc(F)c(Cl)c3)c2cc1NC(=O)C=CCN(C)C [Pelitinib (EKB-569)],scaled lipid accumulation score,[1],1.01 (active)
CCOc1cc(C(=O)Nc2ccc(Cl)c(-c3nc4ccccc4[nH]3)c2)cc(OCC)c1OCC,scaled lipid accumulation score,[2],0.438
CCOc1cc2ncc(C#N)c(Nc3ccc(F)c(Cl)c3)c2cc1NC(=O)/C=C/CN(C)C [Pelitinib (EKB-569)],scaled lipid accumulation score,[2],0.498
CCOc1cc2ncc(C#N)c(Nc3ccc(F)c(Cl)c3)c2cc1NC(=O)/C=C/CN(C)C,scaled lipid accumulation score,[3],0.071
same,scaled lipid accumulation score,[4],≤ -0.009
same,scaled lipid accumulation score,[5],0.269
CCOc1cc2ncc(C#N)c(Nc3ccc(F)c(Cl)c3)c2cc1NC(=O)C=CCN(C)C,scaled lipid accumulation score,[2],1.13 (active)
CCOc1cc2ncc(C#N)c(Nc3ccc(OCc4ccccn4)c(Cl)c3)c2cc1NC(=O)/C=C/CN(C)C,scaled lipid accumulation score,[3],≤ 0
same,scaled lipid accumulation score,[4],≤ 0
same,scaled lipid accumulation score,[5],0.107
same,scaled lipid accumulation score,[2],0.02
CCCCCC(=O)/C=C/[C@H]1[C@H](O)CC(=O)[C@@H]1CCCCCCC(=O)O [15-keto Prostaglandin E1],scaled lipid accumulation score,[6],≤ 0
O=C(Nc1ccc([N+](=O)[O-])cc1O)Nc1ccccc1Br,scaled lipid accumulation score,[6],≤ 0
same,scaled lipid accumulation score,[2],0.317
O[C@@H](COc1cccc2ncccc12)CN1CCN(C2c3ccccc3[C@@H]3[C@H](c4ccccc42)C3(F)F)CC1 (stereo partly drawn),scaled lipid accumulation score,[1],0.206
same,scaled lipid accumulation score,[2],0.837
CCC(C)N(C)C(=O)c1cc2ccccc2c(-c2ccccc2Cl)n1 (stereo not drawn),scaled lipid accumulation score,[2],0.007 and ≤ 0
CC(C)(F)C[C@H](N[C@@H](c1ccc(-c2ccc(S(C)(=O)=O)cc2)cc1)C(F)(F)F)C(=O)NC1(C#N)CC1 [Odanacatib (MK-0822)],scaled lipid accumulation score,[1],≤ 0
same,scaled lipid accumulation score,[2],≤ 0
"CC(C)CCOc1ccc(N)cc1 [CP 24,879 (hydrochloride)]",scaled lipid accumulation score,[6],≤ 0
CN(C)CCOc1ccc(-c2nc(-c3ccncc3)c(-c3ccc4c(c3)CCC4=NO)[nH]2)cc1,scaled lipid accumulation score,[1],1.06 (active)
CN(C)CCOc1ccc(-c2nc(-c3ccncc3)c(-c3ccc4c(c3)CC/C4=N\O)[nH]2)cc1,scaled lipid accumulation score,[3],0.074
same,scaled lipid accumulation score,[4],0.325 and 0.619
same,scaled lipid accumulation score,[5],0.7 and 0.684
same,scaled lipid accumulation score,[2],0.476 and 0.423 and 0.307
OCCn1cc(-c2ccc3c(c2)CC/C3=N\O)c(-c2ccncc2)n1,scaled lipid accumulation score,[3],0.006
same,scaled lipid accumulation score,[4],0.086
same,scaled lipid accumulation score,[5],≤ -0.009
same,scaled lipid accumulation score,[1],0.041
same,scaled lipid accumulation score,[2],≤ 0 and ≤ -0.009
"CCCCCC(O)CCC1C(O)CC(=O)C1CCCCCCC(=O)O [13,14-dihydro-15(R)-Prostaglandin E1]",scaled lipid accumulation score,[6],≤ 0
"CCCCCC(O)CCC1C(O)CC(=O)C1CCCCCCC(=O)O (stereo not drawn) [13,14-dihydro Prostaglandin E1]",scaled lipid accumulation score,[6],≤ 0
COc1ccc(-c2nc(-c3ccc(-c4cccc(Cl)c4)o3)[nH]c2-c2ccc(OC)cc2)cc1 [Neurodazine],scaled lipid accumulation score,[6],0.352
same,scaled lipid accumulation score,[2],0.113
CC(=O)OC1CC2CCC1(C)C2(C)C (stereo not drawn),scaled lipid accumulation score,[2],≤ 0
Cc1cc(C=C2C(=O)C=CC2=O)cc(C)c1O [listing 1 of 2 here],scaled lipid accumulation score,[3],≤ -0.001
same,scaled lipid accumulation score,[4],≤ -0.001
same,scaled lipid accumulation score,[5],0.593
same,scaled lipid accumulation score,[1],0.464
Cc1cc(C=C2C(=O)C=CC2=O)cc(C)c1O [listing 2 of 2 here],scaled lipid accumulation score,[2],0.924 (active)
CCCCCCCCCCCCCCCCOCC(COP(=O)(O)OCC[N+](C)(C)C)OCC (stereo not drawn) [2-O-ethyl PAF C-16],scaled lipid accumulation score,[6],≤ 0
CC(=O)NC(C(=O)O)c1ccccc1 (stereo not drawn),scaled lipid accumulation score,[2],≤ 0
CC(=O)Nc1ccc([C@H](C)C(=O)Nc2ncc(C(C)C)s2)cc1,scaled lipid accumulation score,[4],≤ -0.005
same,scaled lipid accumulation score,[5],0.175
same,scaled lipid accumulation score,[2],0.348
CC(C)C(=O)Nc1ncc(-c2cc(C(F)F)nn2-c2c(Cl)cccc2Cl)s1,scaled lipid accumulation score,[2],1.1 (active)
